From PubChem BioAssay AID652054 (National Center for Advancing Translational Sciences (NCATS), 2013)
Among all 360,000 compounds or so, about 9,100 (2.5%) were called active. Roughly 4% stayed inconclusive and do not appear here. Only a selection was taken, and actives are over-represented in it overall. Unmarked numbers belong to inactive results. Rule as the data show it: active = max response below about -50%; inconclusive = no clear call, values can overlap the other calls; inactive = above that.

The compounds below were run against D(3) dopamine receptor (Homo sapiens) (UniProt P35462) (assay: qHTS of D3 Dopamine Receptor Antagonist: qHTS). Details: D3R cells, DiscoveRx beta-arrestin luminescence, antagonist mode; hits give low values.
Sequence of D(3) dopamine receptor (Homo sapiens) (P35462 whole entry, looked up): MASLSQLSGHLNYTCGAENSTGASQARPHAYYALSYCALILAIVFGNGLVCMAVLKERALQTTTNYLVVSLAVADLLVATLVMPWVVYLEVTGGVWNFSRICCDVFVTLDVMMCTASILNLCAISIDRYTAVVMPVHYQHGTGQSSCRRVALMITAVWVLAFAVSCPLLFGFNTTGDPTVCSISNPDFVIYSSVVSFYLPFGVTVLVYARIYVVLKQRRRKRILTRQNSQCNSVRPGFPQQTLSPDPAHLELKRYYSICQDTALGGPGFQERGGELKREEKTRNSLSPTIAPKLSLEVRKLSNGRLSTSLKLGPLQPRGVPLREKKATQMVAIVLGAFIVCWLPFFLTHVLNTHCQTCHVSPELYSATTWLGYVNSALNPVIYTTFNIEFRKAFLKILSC
From the text: D3 DARs represent a very important target for the treatment of several neuropsychiatric disorders. Indeed, one of the most promising therapeutic applications for the D3 DAR is in the area of addiction and related disorders. […] These findings have been observed with a number of addictive substances including cocaine, amphetamine, nicotine, and alcohol. […] Antagonism of the D3 DAR may also be therapeutic in the treatment of schizophrenia or psychosis. […] Since the D3 DAR is expressed in areas of the CNS associated with the control of mood and emotion, it has been hypothesized that selective antagonism of the D3 DAR may be effective in treating psychosis without inducing the motor side effects typically seen with D2 DAR antagonists.
This part of the project aims to discover novel antagonist.
NIH Chemical Genomics Center [NCGC]
NIH Molecular Libraries Probe Centers Network [MLPCN]
Assay Submitter (PI): David Sibley, NINDS
Freshly passaged cells are plated in 1536 well white, solid bottom plates at a density of 1500 cells/well in 3microl of complete media. After an overnight incubation at 37 degrees C in 5% CO2, cells are loaded with 23nl of test compound from the compound library (as well as dopamine controls) using a 1536 pintool and incubated at 37 degrees C for 90 minutes. Two microliters of DiscoveRx reagent is then added to all cells, and they are incubated for an additional 30 - 60 minutes at room temperature. Following incubation, luminescence is measured on a ViewLux CCD-based luminometer reader using a 20 sec exposure time.
% is scaled to controls: 0 for no effect and ±100 for the full control effect.

SMILES	max response, negative = inhibition
COc1cccc(CN2CCCC(C(=O)c3ccccc3SC)C2)c1O (configuration not stated)	-25.9%
Cn1cc(C(=O)OCC(=O)N2CCCC2)c2ccccc21	0%
CN1CCN(Cc2ccccc2C(F)(F)F)CC1	-22.2%
CCOc1cccc(=NC2CCCCC2)c2c(C)[nH]c(C)c12	13.5%
c1cncc(CNC2=NCCC2)c1	-0.0969%
O=C(N/N=C/c1c(O)n(C2CC2)c(=S)[nH]c1=O)c1ccccc1	-25.4%
c1ccc(N2Cc3ccccc3-n3nncc3C2)nc1	-20.4%
Clc1cccc(Cl)c1Cl	-21.5%
CCOC(=O)CC(SP1(=S)OCC2(CCCCO2)C(C2CCCCO2)O1)C(=O)OCC (configuration not stated)	0.24%
CCN1CCN(Cc2cc(OC)c3c(c2)OCO3)CC1	2.18%
O=C(CCN1CCCCC1)NCC(=O)Nc1ccc(Br)cc1C(=O)c1ccccc1	-29.9%
CCOC(=O)[C@]12Cc3ccccc3[C@H]1N(C1CCCCC1)C(=O)c1cc(OC)ccc12	-14.9%
C[C@]12CC[C@H](O)CC1=C([N+](=O)[O-])CC1C2CC[C@@]2(C)C1CC[C@@H]2O (some centres not stated)	10.3%
Cc1nc2ccccn2c1P(=S)(N1CCCCC1)N1CCCCC1	12%
COc1ccc2c(c1O)-c1cccc3c1[C@@H](C2)N(C)CC3	-64.4% (active)
O=c1[nH]c2ccccc2n1C1CCN(C(c2ccccc2)c2nnnn2Cc2ccccc2)CC1 (configuration not stated)	71.4%
COC(=O)C1=C(c2ccc(OCc3ccccc3)cc2)C[C@@H]2CC[C@H]1N2C(=O)NCc1ccc(Cl)cc1	-2.39%
CC(C)n1c(=O)c(C=Nc2ccc(Br)cc2)c(O)n(Cc2ccco2)c1=O	-0.258%
CCC/C(=N\O)c1c[nH]c2ccccc12	-19.7%
CC1CCC(N(C)C2CCN(C)CC2)CC1 (configuration not stated)	-17.4%
CN(C)CCN(CC1CCCN(Cc2ccccc2F)C1)C(=O)Cc1ccc(F)c(F)c1 (configuration not stated)	-0.712%
Cc1ccc(P(=S)(c2ccc(C)o2)N2CCOCC2)o1	14%
O=C(Cc1ccccc1[N+](=O)[O-])N1CCN(Cc2ccc3c(c2)OCO3)CC1	-4.07%
CC(C)c1ccc(OCC(=O)N2CCN(C)CC2)c(Br)c1	-52% (active)

SMILES	max response, negative = inhibition
Fc1cccc(F)c1CN1CCN(Cc2c(F)cccc2F)CC1	-59.3% (active)
CCOc1ccc(CN(CCCl)CCCl)cc1C(=O)OC	-27.4%
Nc1ccc(C(=O)N/N=C2/CN3CCC2CC3)cc1	-6.03%
CCC(=O)CC(c1ccc([N+](=O)[O-])cc1)c1c(O)c2ccccc2oc1=O (configuration not stated)	-88.6% (active)
CCN1CCN(C(=O)Cc2coc3cc(C)cc(C)c23)CC1	-9.21%
CCN1CC2C3CCC(C)(O3)C2C1 (configuration not stated)	-7.4%
CC(=O)N1CN2CN(C(C)=O)CC(C(=O)c3ccc(Br)cc3)(C2)C1	2.09%
COc1ccc(-n2nnnc2C(c2cccc3ccccc23)N2CCC(n3c(=O)[nH]c4ccccc43)CC2)cc1 (configuration not stated)	117%
Cc1ccc(Cn2nnnc2CN2CCC(n3nnc4ccccc43)CC2)cc1	-69% (active)
Cc1cc(C)cc(NC(=S)NC2CC3CCCC(C2)N3Cc2cccs2)c1 (configuration not stated)	-81.8% (active)
COc1ccc(C(=O)C2CN(C)CC2C(=O)c2ccc(OC)cc2)cc1 (configuration not stated)	-1.15%
COC1=C[C@@H]2[C@@H]3Cc4ccc(OC)c(O)c4[C@]2(CCN3C)CC1=O	2.57%
Cc1ccc(Cn2c(C)c3cnn(CC(=O)N4CCC5(CC4)OCCO5)c(=O)c3c2C)cc1	3.94%
CC(Cc1ccccc1)NCCC(c1ccccc1)c1ccccc1 (configuration not stated)	-75.4% (active)
O=C1NC(=O)C(Cc2ccccc2)C(=O)N1	4.35%
CC1(C)Cc2c(C#N)c(N3CCNCC3)nc(-c3ccco3)c2CS1	-15.4%
CN(C)CC1Oc2ccccc2OC1(O)c1ccccc1 (configuration not stated)	-95.3% (active)
CC(C)c1ccc(O)c(CN2CCN(c3ccccc3)CC2)c1	-71% (active)
Cc1cccc(NC(=O)N2CC3CC(C2)c2cccc(=O)n2C3)c1 (configuration not stated)	8.44%
CC(=O)NCC1=C(c2ccc3ccccc3c2)C[C@@H]2CC[C@H]1N2Cc1ccco1	-16.9%
Fc1ccc(N2CCN(Cc3ccc4c(c3)OCO4)CC2)cc1	-111% (active)
Cc1cc(=O)oc2c(C)c(OCC(=O)N3CCN(Cc4ccc5c(c4)OCO5)CC3)ccc12	0.853%
c1cncc(CNCCc2c[nH]c3ccccc23)c1	14.8%
